Reference: PubChem BioAssay AID1159580 (chemical genetic matrix, 2015)
The whole screen tested about 5,500 compounds, of which about 2,000 (36%) were called active. About 18% were inconclusive and are not listed. Cut-off read from the data, not from the text of the source: active = normalized growth mostly below about 0.91 (no sharp cut-off); inconclusive = no clear call, values can overlap the other calls; inactive = mostly above about 0.92. The list shows a part of the results.

Assay: chemical genetic growth profiling, strain panel (AID 1159580);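 note: tested at 20 µM; growth read once vehicle control cultures reached saturation at 30 °C; 1 = growth at the plate median or of vehicle wells; lower values mean less growth of the strain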
Settings: growth OD

Measured: normalized growth

CC(=O)Oc1c(C)cccc1C(=O)O
inactive: S. cerevisiae deletion strains, locus YJR043C, strain POL32, stronger effect = lower value 1 | S. cerevisiae deletion strains, locus YJR075W, strain HOC1, stronger effect = lower value 1.01 | S. cerevisiae deletion strains, locus YKL009W, strain mrt4, stronger effect = lower value 0.975 | S. cerevisiae deletion strains, locus YKL068W, stronger effect = lower value 0.995 | S. cerevisiae deletion strains, locus YKL085W, strain MDH1 (second series), stronger effect = lower value 1 | S. cerevisiae deletion strains, locus YKL085W, strain MDH1, stronger effect = lower value 1 | S. cerevisiae deletion strains, locus YKL160W, strain elf1, stronger effect = lower value 0.994 | S. cerevisiae deletion strains, locus YKL190W, strain CNB1, stronger effect = lower value 1.01 | S. cerevisiae deletion strains, locus YKR001C, strain vps1, stronger effect = lower value 1.02 | S. cerevisiae deletion strains, locus YKR026C, strain gcn3, stronger effect = lower value 0.986 | S. cerevisiae deletion strains, locus YKR091W, strain srl3, stronger effect = lower value 1.02 | S. cerevisiae deletion strains, locus YLL001W, strain dnm1, stronger effect = lower value 0.986 | S. cerevisiae deletion strains, locus YLL026W, stronger effect = lower value 1.01 | S. cerevisiae deletion strains, locus YLL041C, strain sdh2, stronger effect = lower value 0.991 | S. cerevisiae deletion strains, locus YLR027C, strain aat2, stronger effect = lower value 0.989 | S. cerevisiae deletion strains, locus YLR039C, strain RIC1, stronger effect = lower value 1 | S. cerevisiae deletion strains, locus YLR058C, strain SHM2, stronger effect = lower value 1.01 | S. cerevisiae deletion strains, locus YLR102C, strain apc9, stronger effect = lower value 1.01 | S. cerevisiae deletion strains, locus YLR221C, strain rsa3, stronger effect = lower value 1.02 | S. cerevisiae deletion strains, locus YLR258W, strain gsy2, stronger effect = lower value 0.999 | S. cerevisiae deletion strains, locus YLR262C, strain YPT6 (second series), stronger effect = lower value 1.03 | S. cerevisiae deletion strains, locus YLR262C, strain YPT6, stronger effect = lower value 1.05 | S. cerevisiae deletion strains, locus YLR268W, strain sec22, stronger effect = lower value 1.01 | S. cerevisiae deletion strains, locus YLR320W, strain mms22, stronger effect = lower value 1.03 | S. cerevisiae deletion strains, locus YLR330W, strain CHS5, stronger effect = lower value 1 | S. cerevisiae deletion strains, locus YLR342W, strain FKS1 (second series), stronger effect = lower value 1.02 | S. cerevisiae deletion strains, locus YLR342W, strain FKS1, stronger effect = lower value 1 | S. cerevisiae deletion strains, locus YLR357W, strain rsc2, stronger effect = lower value 1.04 | S. cerevisiae deletion strains, locus YLR370C, strain arc18, stronger effect = lower value 0.992 | S. cerevisiae deletion strains, locus YLR371W, strain rom2, stronger effect = lower value 1.01 | S. cerevisiae deletion strains, locus YLR384C, strain iki3, stronger effect = lower value 1.01 | S. cerevisiae deletion strains, locus YLR418C, strain cdc73, stronger effect = lower value 1.03 | S. cerevisiae deletion strains, locus YML016C, strain PPZ1, stronger effect = lower value 1.02 | S. cerevisiae deletion strains, locus YML032C, strain rad52, stronger effect = lower value 1.02 | S. cerevisiae deletion strains, locus YML120C, strain ndi1, stronger effect = lower value 1.02 | S. cerevisiae deletion strains, locus YML124C, strain tub3, stronger effect = lower value 1.01 | S. cerevisiae deletion strains, locus YMR058W, strain fet3, stronger effect = lower value 1.02 | S. cerevisiae deletion strains, locus YMR078C, strain ctf18, stronger effect = lower value 1.02 | S. cerevisiae deletion strains, locus YMR125W, strain sto1, stronger effect = lower value 1 | S. cerevisiae deletion strains, locus YMR129W, stronger effect = lower value 1.02 | S. cerevisiae deletion strains, locus YMR205C, strain PFK2, stronger effect = lower value 0.986 | S. cerevisiae deletion strains, locus YMR223W, strain ubp8, stronger effect = lower value 1.01 | S. cerevisiae deletion strains, locus YMR231W, strain pep5, stronger effect = lower value 1.01 | S. cerevisiae deletion strains, locus YMR263W, strain SAP30, stronger effect = lower value 1.01 | S. cerevisiae deletion strains, locus YMR307W, strain GAS1, stronger effect = lower value 1.05 | S. cerevisiae deletion strains, locus YNL067W, strain RPL9B, stronger effect = lower value 1.01 | S. cerevisiae deletion strains, locus YNL071W, strain lat1, stronger effect = lower value 1.02 | S. cerevisiae deletion strains, locus YNL128W, strain TEP1, stronger effect = lower value 1.01 | S. cerevisiae deletion strains, locus YNL153C, strain GIM3, stronger effect = lower value 1.01 | S. cerevisiae deletion strains, locus YNL209W, strain ssb2, stronger effect = lower value 1.01 | S. cerevisiae deletion strains, locus YNL233W, strain BNI4, stronger effect = lower value 1.01 | S. cerevisiae deletion strains, locus YNL248C, strain rpa49, stronger effect = lower value 1.01 | S. cerevisiae deletion strains, locus YNL250W, strain rad50, stronger effect = lower value 1.02 | S. cerevisiae deletion strains, locus YNL271C, strain bni1, stronger effect = lower value 1.01 | S. cerevisiae deletion strains, locus YNL298W, strain CLA4, stronger effect = lower value 0.987 | S. cerevisiae deletion strains, locus YNL307C, strain MCK1, stronger effect = lower value 1.02 | S. cerevisiae deletion strains, locus YNL322C, strain KRE1 (second series), stronger effect = lower value 1.01 | S. cerevisiae deletion strains, locus YNL322C, strain KRE1, stronger effect = lower value 1.01 | S. cerevisiae deletion strains, locus YNR049C, strain mso1, stronger effect = lower value 0.978 | S. cerevisiae deletion strains, locus YNR052C, strain pop2, stronger effect = lower value 1.01 | S. cerevisiae deletion strains, locus YOL006C, strain TOP1, stronger effect = lower value 1.02 | S. cerevisiae deletion strains, locus YOL012C, strain htz1 1.54 | S. cerevisiae deletion strains, locus YOL147C, strain pex11, stronger effect = lower value 1.01 | S. cerevisiae deletion strains, locus YOR001W, strain rrp6, stronger effect = lower value 1.01 | S. cerevisiae deletion strains, locus YOR061W, strain CKA2, stronger effect = lower value 1 | S. cerevisiae deletion strains, locus YOR069W, strain VPS5, stronger effect = lower value 1.01 | S. cerevisiae deletion strains, locus YOR070C, strain gyp1, stronger effect = lower value 0.99 | S. cerevisiae deletion strains, locus YOR080W, strain dia2, stronger effect = lower value 0.999 | S. cerevisiae deletion strains, locus YOR083W, strain WHI5, stronger effect = lower value 1.01 | S. cerevisiae deletion strains, locus YOR106W, strain vam3, stronger effect = lower value 1.01 | S. cerevisiae deletion strains, locus YOR136W, strain idh2, stronger effect = lower value 1.02 | S. cerevisiae deletion strains, locus YOR144C, strain elg1, stronger effect = lower value 1.02 | S. cerevisiae deletion strains, locus YOR184W, strain ser1, stronger effect = lower value 1.01 | S. cerevisiae deletion strains, locus YOR265W, strain rbl2, stronger effect = lower value 0.993 | S. cerevisiae deletion strains, locus YOR270C, strain vph1, stronger effect = lower value 1.06 | S. cerevisiae deletion strains, locus YOR290C, strain snf2, stronger effect = lower value 0.99 | S. cerevisiae deletion strains, locus YOR316C, strain cot1, stronger effect = lower value 1.02 | S. cerevisiae deletion strains, locus YPL051W, strain arl3, stronger effect = lower value 1 | S. cerevisiae deletion strains, locus YPL055C, strain LGE1, stronger effect = lower value 1.03 | S. cerevisiae deletion strains, locus YPL078C, strain atp4, stronger effect = lower value 1.02 | S. cerevisiae deletion strains, locus YPL106C, strain sse1, stronger effect = lower value 1.06 | S. cerevisiae deletion strains, locus YPL240C, strain hsp82, stronger effect = lower value 0.973 | S. cerevisiae deletion strains, locus YPL241C, strain CIN2, stronger effect = lower value 0.986 | S. cerevisiae deletion strains, locus YPR119W, strain clb2, stronger effect = lower value 1 | S. cerevisiae deletion strains, locus YPR141C, strain kar3, stronger effect = lower value 1 | S. cerevisiae deletion strains, locus YPR163C, strain tif3, stronger effect = lower value 1.01 | S. cerevisiae deletion strains, locus YPR167C, strain met16, stronger effect = lower value 1.01 | S. cerevisiae deletion strains, strain wtn01, stronger effect = lower value 1 | S. cerevisiae strains, strain wild type, stronger effect = lower value 0.993
